Compound activity: PubChem, National Center for Advancing Translational Sciences (NCATS)
An excerpt weighted towards active compounds, which were near 0.77% of everything screened.
RE007 growth inh: less growth of the S. pombe RE007 Vpr strain; 360,000 tested, 0.21% active; AID 651644; S. pombe RE007 Vpr strain, BacTiter-Glo ATP luminescence, 24 h; Potency, µM (series often up to 92.2 µM), usual class: inhibitors; active = well fitted falling curve with a large enough effect; inconclusive = small, poorly fitted or top-dose-only effect; inactive = no such curve, though single readings can be large or run the other way; note: nearly all actives have a fitted effect of over 50% in size
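Fission yeast strain RE007, carrying one chromosomally integrated HIV-1 vpr copy, was seeded at OD 0.01 in PMG+AL medium with 23 nL pinned compound. After 24 h at 30 °C and 99% humidity, viability was read by BacTiter-Glo luminescence.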
LmPK inhibitor: inhibitors of Leishmania mexicana pyruvate kinase | purified LmPK, Kinase-Glo ATP luminescence, 1 h | Potency, µM (top dose mostly 57.5 µM), most hits filed as inhibitors | 290,000 tested, 0.37% active
Target sequence (Q27686 whole entry, looked up): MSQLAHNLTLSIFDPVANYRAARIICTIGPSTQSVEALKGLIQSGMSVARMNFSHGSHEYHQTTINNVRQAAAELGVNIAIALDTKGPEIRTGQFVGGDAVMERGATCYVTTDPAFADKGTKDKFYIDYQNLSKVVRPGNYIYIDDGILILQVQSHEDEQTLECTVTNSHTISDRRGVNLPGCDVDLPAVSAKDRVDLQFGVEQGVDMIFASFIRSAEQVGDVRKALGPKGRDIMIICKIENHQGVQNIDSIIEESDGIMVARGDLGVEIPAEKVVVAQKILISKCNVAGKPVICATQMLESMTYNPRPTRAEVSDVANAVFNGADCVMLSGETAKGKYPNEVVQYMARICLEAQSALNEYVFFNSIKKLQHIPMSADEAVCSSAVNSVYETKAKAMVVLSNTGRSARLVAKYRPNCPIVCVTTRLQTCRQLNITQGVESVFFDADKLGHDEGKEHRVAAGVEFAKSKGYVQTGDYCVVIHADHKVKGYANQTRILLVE
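ATP generated from ADP (0.1 mM) and PEP (0.5 mM) by 0.1 nM LmPK over 1 h at room temperature (pH 7.2 imidazole buffer) was detected by coupled luciferase luminescence. Values were normalized to uninhibited and no-enzyme wells.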
NS1 function inh: influenza NS1 inhibition; Potency, µM (highest dose often 46.1 µM); 270,000 tested, 0.4% active; AID 2326; calls by dose curve; note: actives are rising curves; nearly all actives have a fitted effect of over 50% in size
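Compounds were scored for reversing the slow growth caused by influenza A NS1 in S. cerevisiae, measured by optical density at 600 nm. Assay medium contained 2% galactose at pH 6.0; NS1-free yeast of the same strain were the positive control.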
TbPYK inhibitor: T. brucei pyruvate kinase inhibition; Q57TT1; TbPYK enzyme, Kinase-Glo Plus ATP luminescence, 45 min; Potency, µM (top dose mostly 76.8 µM), most hits filed as inhibitors; 410,000 tested, 0.12% active; note: nearly all actives have a fitted effect of over 50% in size
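Activity of T. brucei pyruvate kinase was followed by Kinase-Glo Plus luminescence after the enzyme reacted 45 min at room temperature with 130 uM ADP (final) and substrate. Test compounds were added before ADP at multiple concentrations.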
Hits are given with their value; – = inactive; ? = inconclusive; · = not tested or not shown. Unless noted, calls come from the whole dose curve; as a rule, active = well fitted curve in the direction sought with a large enough effect; inconclusive = small, poorly fitted or top-dose-only effect, or another doubt; inactive = no such curve, though single readings can be large; an effect the other way counts as inactive or inconclusive.

SMILES	RE007 growth inh	LmPK inhibitor	NS1 function inh	TbPYK inhibitor
C=CCn1c(-c2csc3ccccc23)n[nH]c1=S	–	11µM	–	?
Brc1ccc(-c2nc3ccccc3s2)s1	?	28µM	–	–
Cc1nnc(NCc2ccc(F)cc2)c2c1nnn2Cc1ccccc1Cl	·	·	·	–
Cc1ccc(-n2c(CSc3nc(C)cc(C)n3)n[nH]c2=S)cc1	–	?	–	7.1µM
S=c1[nH]nc(Cc2ccccc2)n1-c1ccc(Cl)cc1	–	–	–	2.8µM
O=C(O)c1ccccc1SC1CC(=O)N(c2ccc3c(c2)OCO3)C1=O (stereo not drawn)	22µM	–	·	–
S=c1[nH]nc(CCc2ccccc2)n1-c1ccc(Cl)cc1	–	?	–	?
c1ccc(-c2nc3ccccc3s2)nc1	–	11µM	–	–
Cc1cccc(N2C(=O)CC(Sc3ccccc3C(=O)O)C2=O)c1 (stereo not drawn)	5.6µM	–	–	–
CC1=C/C(=N\OS(=O)(=O)c2ccccc2)C(C)=CC1=O	35µM	–	–	–
Cc1cc(C)cc(-n2c(SCC(=O)NCc3ccc4c(c3)OCO4)nc3ccccc3c2=O)c1	–	–	–	–
Cc1ccc(N2C(=O)CC(Sc3ncccc3C(=O)O)C2=O)cc1 (stereo not drawn)	–	–	–	–
CC(C)NC(=O)c1ccc2c3n(nc2c1)-c1ccccc1CO3	–	13µM	–	?
CC(=O)c1ccc(N2CCN(C(=O)C3CCN(S(=O)(=O)c4cccc5nonc45)CC3)CC2)cc1	·	·	·	–
Cc1ccc(C(=O)Nc2ccc(-c3csc(C)n3)cc2)cc1	–	–	–	–
Cc1cc(C)cc(N=Cc2ccc([N+](=O)[O-])s2)c1	40µM	–	–	–
O=[N+]([O-])c1ccc(C=Nc2ccc(Cl)c([N+](=O)[O-])c2)s1	·	–	–	·
Cc1ccc(N2C(=O)CC(Sc3ccccc3C(=O)O)C2=O)cc1C (stereo not drawn)	14µM	–	–	–
Cc1ccc(C(=O)Nc2ncc3c(Cl)cccc3n2)cc1	?	13µM	–	–
O=C(c1cccs1)c1no[n+]([O-])c1C(=O)c1cccs1	28µM	–	–	–
CC(=O)Nc1cnc(NC(=O)c2cccc(F)c2)cc1C	–	–	–	–
CC(C)c1ccc(NC(=O)c2cnc3sc(N4CCOCC4)nn3c2=O)cc1	·	·	·	–
O=C1OC(c2cc(I)c(O)c(I)c2)(c2cc(I)c(O)c(I)c2)c2ccccc21	·	·	·	–
CC1=C(C)/C(=N\OS(=O)(=O)c2ccc(C)cc2)C=CC1=O	16µM	–	–	–
Cc1ccc(C)n1-c1nnc(N2CCCC(C(=O)NCc3cccc(Cl)c3)C2)s1 (stereo not drawn)	·	·	·	–
SMILES	RE007 growth inh	LmPK inhibitor	NS1 function inh	TbPYK inhibitor
CCOC(=O)CNC(=O)C(CO)NC(=O)OCc1ccccc1 (stereo not drawn)	–	–	–	–
c1ccc(-c2ccc(-c3ccccn3)nn2)nc1	·	14µM	–	·
Cc1ccc(-c2cc(-c3ccc(C)o3)nc(N)c2C#N)cc1	?	–	–	28µM
O=C(Nc1nc2ccccc2s1)c1cnccn1	–	10µM	–	–
Nc1ccccc1SC1CC(=O)N(c2ccc3c(c2)OCO3)C1=O (stereo not drawn)	–	–	–	–
Cc1cc(-c2cc(-c3ccc(Cl)cc3)nc(N)c2C#N)co1	45µM	–	–	?
CC(O)(c1cccc(F)c1)c1nc(-c2cccc(C(F)(F)F)c2)cs1 (stereo not drawn)	35µM	·	·	–
CCSC(=O)CCCCCCCCCCCO	3.2µM	–	–	–
Cc1ccc(-n2c(Cc3ccccc3)n[nH]c2=S)cc1	–	7.9µM	–	?
Nc1c(O)ccc2c1C(=O)c1ccccc1C2=O	?	14µM	–	?
CN(C)c1ccc(N2C(=O)CC(Sc3ccccc3C(=O)O)C2=O)cc1 (stereo not drawn)	6.3µM	–	–	–
CN1C(=O)CC(Sc2ccccc2C(=O)O)C1=O (stereo not drawn)	–	–	–	–
Clc1cccc(Cl)c1/C=C/c1nc2ccccc2[nH]1	?	?	–	–
COc1ccc(Cn2ccnc2SCC(=O)NCc2ccccc2)cc1	·	·	·	–
S=c1[nH]nc(COc2ccc(Cl)cc2)n1-c1ccccc1	–	?	–	8.9µM
Cc1cc(C)cc(N2C(=O)CC(N3CCOCC3)C2=O)c1 (stereo not drawn)	–	–	–	–
Cc1nc(-c2ccc(NC(=O)c3ccccc3)cc2)cs1	45µM	–	–	?
COC(=O)c1ccc(N2C(=O)CC(N3CCC(O)(c4ccc(Br)cc4)CC3)C2=O)cc1 (stereo not drawn)	35µM	–	–	–
O=C(CSc1nc2cc([N+](=O)[O-])ccc2n1-c1ccccc1)NCc1ccc2c(c1)OCO2	–	–	4µM	–
Cc1ccccc1NS(=O)(=O)c1ccc2[nH]cc(C(=O)NCCc3ccccc3)c(=O)c2c1	·	·	·	–
O=C1CC(N2CCOCC2)C(=O)N1c1cc(Cl)cc(Cl)c1 (stereo not drawn)	11µM	–	–	–
COc1ccc(OC)c(CCNC(=O)Cn2ccc3cc(S(=O)(=O)N4CCCCC4)ccc32)c1	·	·	·	–
N#Cc1c(C#N)c(SSc2c(C#N)c(C#N)c(N)n2-c2ccccc2)n(-c2ccccc2)c1N	–	·	·	0.89µM
C=CCn1c(-c2c[nH]c3ccccc23)n[nH]c1=S	–	22µM	?	?
O=C(NCC1CC1)c1ccc2c3n(nc2c1)-c1ccccc1CO3	–	14µM	–	?
SMILES	RE007 growth inh	LmPK inhibitor	NS1 function inh	TbPYK inhibitor
O=[N+]([O-])c1ccc(/C=N/n2cnc3ccccc32)s1	10µM	–	–	–
CCOC(=O)c1sc(NC(=O)C(C)Sc2nc(-c3ccccc3)cc(C(F)(F)F)n2)c(C(=O)OC)c1C (stereo not drawn)	·	·	·	–
Cc1ccc(-c2nc(-c3cc4cccc(OCc5cccc(F)c5)c4oc3=O)no2)cc1	·	·	·	–
CCc1ccc(-n2c(C)nc3cc(C(=O)NCCc4ccccc4)ccc32)cc1	·	·	·	–
Cc1ccc(-n2ncc3c(Nc4cccc(C(F)(F)F)c4)ncnc32)cc1C	·	·	·	–
S=c1[nH]nc(CCc2ccccc2)n1-c1ccccc1	–	3.5µM	–	?
CCC(=O)Nc1cnc(NC(=O)c2cccc(F)c2)cc1C	–	20µM	–	–
CCOc1ccc(NC(=O)c2c(NCc3cccnc3)sc3c2CCC(C)C3)cc1 (stereo not drawn)	·	·	·	14µM
Cc1ccc(NC(=O)c2noc3c2CCC3)cc1C	–	–	·	–
O=C1CC(Sc2ncccn2)C(=O)N1c1ccccc1 (stereo not drawn)	–	–	–	–
CCOc1ccc(-n2c(=O)c3c(C)c(C)sc3n(Cc3ccccc3C)c2=O)cc1	·	·	·	–
O=C(COCCOCCOCC(=O)Nc1c(I)cc(I)c(C(=O)O)c1I)Nc1c(I)cc(I)c(C(=O)O)c1I	·	·	·	–
O=C(c1cccc(F)c1)N1CCC2(CC1)CN(c1ccccn1)C2	·	·	·	–
O=C(NCCO)c1ccc2c3n(nc2c1)-c1ccccc1CO3	–	?	–	–
O=C(Nc1cccc(O)c1)c1noc2c1CCCCC2	–	11µM	–	–
Cn1c(N)c(C(=O)COC(=O)c2cc(-c3ccco3)nc3ccccc23)c(=O)n(Cc2ccccc2)c1=O	·	–	14µM	·
